Hits are enriched below; roughly 1.1% of the tested compounds scored in any of these assays.
VLA-4 inh: inhibition in a human VLA-4 binding assay. P13612. VLA-4 expressing cells, ligand binding flow cytometry. inhibition, % (about 7 µM as worked out from the volumes in the protocol). 0.2% of 330,000 active. AID 2557; in the data active = inhibition above about 50%
MEP2-GFP yeast: modulators of TOR pathway MEP2-GFP in S. cerevisiae | S. cerevisiae MEP2-GFP strain, flow cytometry GFP, 3 h; 100% = DMSO control level | 0.51% of 330,000 active | AID 2016 | GFP response vs DMSO, % at 10 µM;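 active = GFP response versus DMSO above a set limit, roughly screen mean plus 3 SD, cut at about 180% in these data; inconclusive = fewer than 70 cells counted for a yeast strain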;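 note: median GFP fluorescence of the barcode-gated MEP2-GFP cells per well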
RPL19A-GFP yeast: yeast TOR pathway RPL19A-GFP modulation | S. cerevisiae RPL19A-GFP strain, flow cytometry, 3 h; active compounds read low | percent response vs DMSO, % at 10 µM | 0.3% of 330,000 active;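 active = percent response vs DMSO below 50%; inconclusive = fewer than 70 events counted for the yeast strain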;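 note: median channel GFP fluorescence of the barcoded RPL19A-GFP strain; ratio of sample median GFP to plate DMSO average so 100% = DMSO; lower means less RPL19A-GFP as with rapamycin TOR inhibition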
AGP1-GFP MLPCN: yeast TOR pathway AGP1-GFP modulation | S. cerevisiae AGP1-GFP multiplex flow cytometry, 3 h; GFP as percent of DMSO wells | GFP response vs DMSO, % at 10 µM | 0.02% of 320,000 active;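 active = GFP response relative to DMSO above a set limit, near screen average plus 3 SD, cut at about 150% in these data; inconclusive = fewer than 70 cells counted for the yeast strain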;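 note: median GFP channel fluorescence of the gated AGP1 strain per well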
LAP4-GFP MLPCN: yeast TOR pathway LAP4-GFP modulation. S. cerevisiae LAP4-GFP multiplex, flow cytometry GFP, 3 h; median GFP as percent of DMSO wells. GFP response vs DMSO, % at 10 µM. 0.34% of 320,000 active;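 active = GFP response vs DMSO above a set limit, about the screen mean plus 3 SD, cut at about 150% in these data; inconclusive = under 70 cell events counted for the yeast strain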
CIT2 TOR yeast: yeast TOR pathway CIT2-GFP modulation | S. cerevisiae CIT2-GFP strain, flow cytometry, 3 h; 100 means same as DMSO wells | GFP response vs DMSO, % at 10 µM | 0.065% of 320,000 active;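 active = GFP response relative to DMSO above a set limit, near the screen mean plus 3 SD, cut at about 150% in these data; inconclusive = Fewer than 70 cells measured for a yeast strain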;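 note: ratio of well median GFP fluorescence to mean of DMSO wells on the plate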
Numbers without * were called inactive; ? = inconclusive; nt = not tested or not shown; + = active, no number; [ ] = remark or other dose.

SMILES	VLA-4 inh	MEP2-GFP yeast	RPL19A-GFP yeast	AGP1-GFP MLPCN	LAP4-GFP MLPCN	CIT2 TOR yeast
Cc1ccc(S(=O)(=O)n2ccc(-c3ccc(OCc4c(F)cccc4Cl)cc3)n2)cc1	8.4	103.4	97.7	105.7	101.9	104.1
Cc1ccc(NC(=S)N/N=C/c2c(C)[nH]c3ccccc23)cc1	-38.0	96.1	67.4	63.9	183.8*	120.0
COc1cccc(CCC(=O)N2CCC(n3nccc3NC(=O)CC(C)C)CC2)c1	7.0	117.5	101.1	99.6	92.6	97.8
COc1cc(NS(=O)(=O)c2ccc(C)cc2C)cc(OC)c1OC	8.6	483.8*[may fluoresce violet]	48.5*[may fluoresce violet]	?	89.0	?
Cc1[nH]c2ccccc2c1C(=O)CN1CCN(c2ccc(Cl)cc2)CC1	-11.6	112.3	104.2	104.9	92.6	108.0
Cc1cc(OCc2cc(C(=O)N(C)C3CCOC3)no2)cc(C)c1Cl (stereo not drawn)	25.9	120.8	27.2*[may fluoresce violet]	?	84.1	?
FC(F)(F)c1ccccc1-n1ccnc1	-6.4	99.2	89.3	74.7	108.4	72.0
Cc1ccc(CNc2nc(N)c([N+](=O)[O-])c(Nc3cccc(F)c3)n2)cc1	-2.9	103.1	100.5	104.1	105.9	105.4
CCOC(=O)c1sc(NC(=O)c2c(CC)noc2C)nc1C	2.0	108.2	107.8	105.1	109.0	95.2
COc1cc(C)c(S(=O)(=O)NC2CC(C)(C)NC(C)(C)C2)cc1C	4.0	422.1*[may fluoresce violet]	58.9	20.3	102.0	?
CCCC(=O)Nc1nn(C)c2nc3c(C)cccc3cc12	3.4	565.4*[may fluoresce violet]	38.7*[may fluoresce violet]	nt	101.8	?
O=C(NC(=S)NNC(=O)c1ccco1)c1ccccc1	5.2	101.9	100.6	111.8	150.5*[may fluoresce green]	102.6
CCC(C)(C)NC(=O)C(c1cccs1)N(CC1CCCO1)C(=O)Cn1nnc2ccccc21 (stereo not drawn)	11.6	195.0*	95.2	96.8	87.3	97.1
C#CCSc1nncn1C(=O)/C=C/c1ccccc1	17.3	87.5	94.0	82.5	187.1*	101.6
NNC(=O)c1ccc(COc2ccc3ccccc3c2)cc1	2.4	104.3	89.3	90.9	192.5*	77.1
COc1ccc(NC(=O)C/C(C)=N/NC(=O)c2ccco2)c([N+](=O)[O-])c1	-9.5	396.0*[may fluoresce violet]	52.0	?	79.3	?
O=C(CCNC(=O)c1ccc([N+](=O)[O-])cc1)NNC(=O)c1ccccc1F	-5.1	95.5	96.4	97.8	95.5	91.7
O=C1ON=C(c2ccccc2)/C1=C/c1ccc(OS(=O)(=O)c2ccccc2)cc1	10.4	103.8	95.8	99.8	112.4	98.7
O=S(=O)(c1ccccc1)N1CCN(S(=O)(=O)c2ccc(F)cc2)CC1	9.9	99.1	102.0	93.6	83.1	96.6
CCOc1cccc(CN2CCN(CCCc3ccccc3)C(CCO)C2)c1O (stereo not drawn)	7.9	513.6*[may fluoresce violet]	46.3*[may fluoresce violet]	25.6	88.8	?
CC(=O)OCC1(C)CN(c2ccccc2)NC1=O (stereo not drawn)	-9.7	100.7	102.2	105.3	97.7	98.0
O=c1c2ccccc2nc2n1CCC2	-2.4	100.4	98.5	100.1	100.2	101.2
O=C(N/N=C/c1cccc(Oc2ccccc2)c1)c1ccncc1	10.7	123.4	74.0	95.4	211.4*	79.5
Cc1cccc(OCCC(=O)NNC(=O)c2ccoc2C)c1	5.5	95.5	93.6	95.5	91.0	87.1
CC1=CCC(C(=O)O)C(C(=O)Nc2ccc(-c3nc4ccc(C)cc4s3)cc2)C1 (stereo not drawn)	6.0	620.3*	59.6	67.6	114.0	91.9
CCN(CC)c1ccc(C=C2C(=O)OC3(CCCCC3)OC2=O)cc1	-129.3	92.5	98.4	97.2	93.9	92.2
COc1cc(OC)cc(-c2c(C#Cc3ccsc3)c3cc(-c4ccc5c(c4)OCO5)ccc3n2C)c1	-3.2	96.3	93.9	97.0	100.1	101.8
C=CCn1c(SCC(=O)Nc2ccc3c(c2)CCC3)nc2ccccc2c1=O	-6.2	92.3	92.3	90.1	88.7	89.9
